Assay outcomes: PubChem, The Scripps Research Institute Molecular Screening Center
ZTA counter = counter-screen for EBNA-1 inhibitors: inhibitors of Epstein-Barr virus ZTA | P03206 | ZTA-DNA binding, fluorescence polarization | inhibition, % at 11 µM | hit rate 0.15% among 320,000 | AID 2234; in the data active = inhibition above about 33%
Target sequence (P03206 whole entry, looked up): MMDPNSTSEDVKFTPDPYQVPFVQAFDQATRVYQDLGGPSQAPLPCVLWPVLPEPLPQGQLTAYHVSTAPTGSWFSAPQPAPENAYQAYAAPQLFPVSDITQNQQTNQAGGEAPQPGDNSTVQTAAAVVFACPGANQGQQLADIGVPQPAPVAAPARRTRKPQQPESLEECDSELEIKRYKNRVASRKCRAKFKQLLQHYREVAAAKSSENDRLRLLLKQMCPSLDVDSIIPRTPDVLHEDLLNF
LYPLA2 inh = LYPLA2 inhibitors, primary screen, counter-screen for PME1 inhibitor project, biochemical, fluorescence polarization, FP-Rh probe ABPP; AID 2177, 2009; hit rate 0.38% among 320,000; inhibition, % at 5.9 µM; recombinant LYPLA2;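 active = inhibition above the screen-wide mean plus 3 SD, limit set per campaign, cut at about 26% in these data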
Target sequence (O95372 whole entry, looked up): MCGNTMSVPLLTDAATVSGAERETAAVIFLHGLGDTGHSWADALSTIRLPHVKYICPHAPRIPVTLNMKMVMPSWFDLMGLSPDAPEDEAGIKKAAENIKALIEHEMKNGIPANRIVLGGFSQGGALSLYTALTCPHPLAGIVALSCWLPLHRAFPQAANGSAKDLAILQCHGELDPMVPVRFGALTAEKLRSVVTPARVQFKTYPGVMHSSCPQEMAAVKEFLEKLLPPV
PAD4 FP inh = human PAD4 inhibitors, primary screen, biochemical, fluorescence polarization, 1536-well format; Protein-arginine deiminase type-4 (Homo sapiens), Q9UM07; recombinant PAD4, RCA probe fluorescence polarization; inhibition, % at 6.36 µM; hit rate 0.41% among 330,000; AID 485272, 2010;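 active = percent inhibition above a cutoff equal to the mean of all tested compounds plus 3 SD, cut at about 15% in these data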
LYPLA1 inh = LYPLA1 inhibitors, primary screen, counter-screen for PME1 inhibitor project, biochemical, fluorescence polarization, FP-Rh probe ABPP | recombinant LYPLA1 | inhibition, % at 5.9 µM | hit rate 0.16% among 320,000 | AID 2174, 2009;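 active = inhibition above the mean of all tested compounds plus 3 SD, set per campaign, cut at about 14% in these data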;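 also: inhibitors block serine hydrolase probe labeling of LYPLA1 so polarization falls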
GSTO1 counter = inhibitors of recombinant GSTO1, primary screen, counter-screen for RBBP9 inhibitor project, biochemical, fluorescence polarization | Glutathione S-transferase omega-1 (Homo sapiens), P78417 | activity-based probe fluorescence polarization | inhibition, % at 5.96 µM | hit rate 1.1% among 300,000 | AID 1974, 2009;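 active = inhibition above the campaign mean inhibition plus 3 SD, cut at about 35% in these data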
EBNA-1 inhibitor = EBNA-1 DNA-binding inhibitors, primary screen, biochemical, fluorescence polarization. inhibition, % at 14.8 µM. hit rate 0.34% among 300,000; in the data active = inhibition above about 28%
Of the large screens only hits and unclear results are named; the others gave an inactive call. Compounds with a hit are over-represented: about 1.7% of the library has one in this group of screens.

O=C(Nc1cc(S(=O)(=O)N2CCOCC2)ccc1Cl)c1cc2ccccc2o1	none (no result: GSTO1 counter, EBNA-1 inhibitor)
Cn1c(SCC(=O)c2cc(Cl)c(Cl)s2)nnc1-c1ccco1	GSTO1 counter 44.3
COC1C(C)=C(C)C(=O)N1Cc1ccc(F)cc1 (stereo not drawn)	none
COC(=O)C1=C(C)N(Cc2ccc(C)cc2)C(=O)/C1=C\c1ccc(O)c(OC)c1	none
CC(=O)c1ccc(S(=O)(=O)N2CCN(C(=O)CSC(=S)N3CCCC3)CC2)cc1	none
CCOc1ccc2nc(NC(=O)C3CSC4(C)CCC(=O)N34)sc2c1 (stereo not drawn)	none (no result: GSTO1 counter, EBNA-1 inhibitor)
O=C(O)c1cc(O)c2c(c1)[C@H]([C@H]1c3cc(C(=O)O)cc(O)c3C(=O)c3c(O[C@@H]4O[C@H](CO)[C@@H](O)[C@H](O)[C@H]4O)cccc31)c1cccc(OC3O[C@H](CO)[C@@H](O)[C@H](O)[C@H]3O)c1C2=O (stereo partly drawn)	LYPLA2 inh 75.0, GSTO1 counter 71.5, EBNA-1 inhibitor 93.8
COCCNC(=O)/C(C#N)=C/c1ccc(O)c([N+](=O)[O-])c1	none
COc1c(C)cc(Br)cc1C(=O)NC(=S)NCc1ccco1	none
O=C(CSc1nncc(=O)[nH]1)Nc1cccc([N+](=O)[O-])c1	GSTO1 counter 35
CCOC(=O)c1c(C)[nH]c(C)c1C(=O)COC(=O)c1ccc([N+](=O)[O-])s1	none (no result: GSTO1 counter, EBNA-1 inhibitor)
CCc1ccc(NC(=O)CN(CC(=O)Nc2ccc(CC)cc2)CC(C)O)cc1 (stereo not drawn)	none
COc1ccc(Cc2nnc(NC(=O)c3ccccc3C)s2)cc1	none
Cn1c(=O)c(C(=O)NCCc2ccc(Cl)cc2)c(O)c2ccccc21	none
O=C(NNC(=O)C1[C@H]2CCCC[C@@H]12)NC1CCCCC1 (stereo partly drawn)	none
CCCCn1c(SCC(=O)NCc2ccco2)nc2c(sc3ccccc32)c1=O	none
O=C(NC1CCOCC1)C1CCC(=O)N(Cc2ccc(Cl)cc2)C1 (stereo not drawn)	none
CCOC(=O)C(C)(C)N(Cc1ccc(C)cc1)S(=O)(=O)c1ccc(Cl)c([N+](=O)[O-])c1	GSTO1 counter 62
COCCNC(=O)/C(C#N)=C/C=C/c1ccccc1[N+](=O)[O-]	GSTO1 counter 43.8
CCNC(=O)CC1C(=O)N(c2ccccc2)C(=O)N1CCOC (stereo not drawn)	none
COC(=O)CCC(=O)OC1(C)C(=O)C=C2C=C(C3CC3)N(Cc3ccc(OC)cc3)C=C2C1=O (stereo not drawn)	none
O=C(NC1CCCCC1)C(c1cccnc1)N(C(=O)CCl)c1cccc(Cl)c1 (stereo not drawn)	GSTO1 counter 96
COc1ccc(NC2CCCN(C(=O)c3c(C)noc3C)C2)cc1 (stereo not drawn)	none
Cc1ccc(CNC(=O)CCNS(=O)(=O)c2cccc3nsnc23)cc1	none
CCc1cc2cc(C)c(C)cc2nc1SCC(=O)NNC(=O)c1ccco1	none
O=C(CCNS(=O)(=O)c1cccc2nonc12)N1CCN(c2cccc(Cl)c2)CC1	LYPLA2 inh 48
COc1ccc(-c2cc3nc4ccccc4n3c(N)c2C#N)cc1	GSTO1 counter 38.5
CCc1nnc(NC(=O)CSc2nnc(COc3cccc(C)c3)o2)s1	GSTO1 counter 35
CCNC(=S)N1CCN(S(=O)(=O)c2cccc(C(F)(F)F)c2)CC1	none
O=C(N/N=C/c1cccs1)c1cccc(NC(=O)c2ccc(Cl)cc2)c1	EBNA-1 inhibitor 59
C/C(=N\NC(=O)c1ccccc1O)c1ccc(Br)s1	GSTO1 counter 73
Cc1cc(C)c(C)c(S(=O)(=O)N2CCN(C(=O)C3CSC4(C)CCC(=O)N34)CC2)c1C (stereo not drawn)	none
CC1CCCC(C)N1/N=C/c1ccc(O)c(O)c1 (stereo not drawn)	GSTO1 counter 35.9
Cc1[nH][nH]c(=O)c1C(c1ccc(N(C)C)c(Br)c1)c1c(C)[nH][nH]c1=O	none
N#Cc1c(NC(=O)c2ccccc2Cl)n(Cc2ccccc2)c2nc3ccccc3nc12	GSTO1 counter 46.6
Brc1cc2c(cc1Br)OCCOCCOCCO2	GSTO1 counter 37
Oc1ccc(Cl)cc1CNc1cccc2cccnc12	GSTO1 counter 35.2
O=C1CN(C(=O)c2c(F)cccc2F)C(c2ccc(F)cc2)c2cc(F)ccc2N1 (stereo not drawn)	none
CCCN1CCCc2cc(CN)ccc21	PAD4 FP inh 27.6, GSTO1 counter 63.6
CC(=O)c1cc2c(O)c(O)ccc2o1	GSTO1 counter 37.0
N#Cc1c(N)sc(=S)c2c1CCN(Cc1ccccc1)C2	LYPLA2 inh 26.6, PAD4 FP inh 53.7, LYPLA1 inh 17.7, GSTO1 counter 50.5
O=C(Nc1cccc(Cl)c1)Nc1csc([N+](=O)[O-])c1	none
O=C(NC1CC(=O)N(c2ccc(Cl)cc2)C1)N1CCN(C(=O)c2ccco2)CC1 (stereo not drawn)	none
COc1ccc(C)cc1NC(=O)C1CCC(CNc2c(N3CCOCC3)c(=O)c2=O)CC1 (stereo not drawn)	none
COc1ccc2nc(NC(=O)CSc3nnc(N)s3)sc2c1	EBNA-1 inhibitor 37.2
CCCCn1c(SCC(N)=O)nc2c(sc3ccccc32)c1=O	GSTO1 counter 50
[O-][n+]1cccc2c(Br)cc(Br)c(O)c21	GSTO1 counter 46.3
O=S(=O)(NCCc1ccccc1F)c1cccc(S(=O)(=O)N2CCOCC2)c1	GSTO1 counter 42.8
CC1=NN(c2ccc(C(=O)O)cc2)C(=O)CC1	none
O=c1cc(C(F)(F)F)nc(-n2[nH]c3c(c2=O)CCCC3)[nH]1	GSTO1 counter 40
CCc1ccc(C(C)NC(=O)c2ccc(F)cc2)cc1 (stereo not drawn)	none
NC(=S)N=Nc1c(O)[nH]c2c(Br)cc(Br)cc12	GSTO1 counter 39
COc1cc(/C=N/Nc2ccccc2)ccc1O	none
COc1cccc(NC(=O)CCC2CCN(C(=O)c3sccc3C)CC2)c1	none
NC(N)=N/N=C/c1ccccc1	none
Cc1[nH][nH]c(=O)c1C(c1ccc(-c2ccc(Cl)c(Cl)c2)o1)c1c(C)[nH][nH]c1=O	GSTO1 counter 34.9
O=C(CC(=O)Nc1cc(Cl)ccc1Cl)Nc1cc(Cl)ccc1Cl	none
CCCCCN(C(=O)CCC(=O)OCC(=O)Nc1ccc(C)cc1F)c1c(N)n(CCCC)c(=O)[nH]c1=O	none
